Source: PubChem BioAssay AID435003 (Sanford-Burnham Center for Chemical Genomics, 2010)
In all, about 330,000 compounds went through this assay and about 1,700 (0.52%) were called active. No stated cut-off is given here; in the data, active means inhibition above about 50%; inactive means the rest. This excerpt belongs to a sample that is enriched for actives.

experiment: lowers stimulated NF-kB reporter luminescence – cell-based, uHTS, TCR NF-kB activation inhibitor project, primary screen (AID 435003); settings: Jurkat, PMA/ionomycin-induced NF-kB luciferase reporter, at 4 µM, active compounds read high

inhibition, active:
COc1ccc(C2=Nn3c(nnc3-c3ccccc3OC)SC2)cc1OC1CCCC1 57.3%
O=C(Nc1ccc(CSc2ccccc2)cc1)c1ccc(CN2CCOCC2)cc1 69%
CCOc1ccc2[nH]c3nc(SCC(=O)NC4CCCC4)nnc3c2c1 59%
CC(=O)Nc1ccc(Nc2c3ccccc3nc3ccccc23)cc1 61.6%
CC[n+]1cc(C)ccc1/C=C/c1ccc(N(C)C)cc1 84.4%
CCCOC(=O)c1[nH]c2c(c1C)C(=O)CC(c1cccs1)C2 (configuration not stated) 60.8%
COc1cc(N=Cc2c(O)[nH]c3ccccc23)cc(OC)c1OC 76.1%
Cc1ccc2nc(-c3ccncc3)cc(C(=O)Nc3ccc(OC(F)F)cc3)c2c1 53.6%
COc1ccc(Nc2cc(C)nc(-n3nc(C)cc3C)n2)cc1 68.7%
C=C(C)C(=O)O[C@H]1C/C(C)=C\C(=O)/C=C(\C)[C@H](O)[C@@H]2OC(=O)C(=C)[C@@H]21 76.7%
COc1ccc(Nc2ncnc3ccc(Br)cc23)c(OC)c1 59.8%
O=C(CN1C(=O)c2ccccc2S1(=O)=O)N1CCc2ccccc21 72.7%
Cc1ccc(O)c(NC(=O)COc2cc(C)ccc2C)c1 61.3%
NC(N)=N/N=C/c1ccc(OCc2ccc(Cl)cc2Cl)cc1 59%
COc1ccc(C(=O)/C=C/Nc2ccccn2)cc1 50.4%
Cc1ccc(O)c(NC(=O)c2cc(-c3ccco3)on2)c1 96.2%
O=C(NCCC1CCCCN1S(=O)(=O)c1cccs1)C(=O)Nc1ccc(F)cc1F (configuration not stated) 57.9%
Cn1ccc(=Nc2ccc(NC(=O)c3ccc(N=c4ccn(C)c5ccc([N+](=O)[O-])cc45)cc3)cc2)cc1 51.3%

inhibition, inactive:
Cc1cccc(Nc2nc(NCCO)nc(N3CCCC3)n2)c1 5.92%
CC(C)Oc1ccc(C(=O)NC(C)(C)CO)cc1 -5.78%
O=C1Oc2ccccc2C(=O)/C1=C/c1ccccc1O 8.95%
O=C(COC(=O)c1ccc([N+](=O)[O-])cc1Cl)NC(=O)c1ccccc1 3.88%
COCCOC(=O)c1[nH]c2c(c1C)C(=O)CC(c1ccc(OC)cc1)C2 (configuration not stated) -19.4%
CC(N)C12CC3CC(CC(O)(C3)C1)C2 (configuration not stated) 6.68%
CC(=O)c1cc(-c2ccccc2)[nH]c1N1CCCC1 8.23%
CC(C)n1cnc2c(Nc3cccc(Cl)c3)nc(N(CCO)CCCO)nc21 -12%
CCOc1ccccc1-c1nc(CN2CCC(C(=O)N3CCOCC3)CC2)c(C)o1 1.89%
O=S(=O)(NCCc1ccc(F)cc1)c1cccc2cccnc12 2.69%
CCOc1ccc(C2C(C(=O)NC)=C(C)Nc3nc4ccccc4n32)cc1OC (configuration not stated) 6.25%
C[C@H](CO)N1C[C@H](C)[C@@H](CN(C)C(=O)NC2CCCCC2)Oc2ccc(NC(=O)c3ccncc3)cc2C1=O 7.62%
O=C1C=C(c2ccc(Cl)cc2)C(=O)N1Nc1ccccc1 13.6%
Cc1ccc(-n2c(=O)cc(N3CCN(Cc4ccccc4)CC3)[nH]c2=O)cc1 1.04%
COc1cccc(-n2c(=S)[nH]c3c(oc4ccccc43)c2=O)c1 -22.5%
COc1ccc(N(CC(=O)Nc2cc(OC)cc(OC)c2)S(=O)(=O)c2c(C)n[nH]c2C)cc1 -11.8%
O=C(Nc1ccc(Br)cc1)c1cccc(NC(=O)C2C3CC4OC(=O)C2C4C3)c1 (configuration not stated) -6.94%
CCc1ccc(NC2Nc3cc(C)nn3S2)cc1 (configuration not stated) -76.8%
CC1CN(C2CCN(C(=O)COc3ccccc3)CC2)CC(C)O1 (configuration not stated) -5.33%
COCCn1cnc2c1c(=O)n(Cc1ccc(Br)cc1)c(=O)n2Cc1ccccc1 11%
O=C(CS(=O)(=O)Cc1ccccc1)Nc1cccnc1 7.62%
Cc1ccc(S(=O)(=O)N(C)C)cc1NC(=O)c1n[nH]c(=O)c2ccccc12 -17.4%
CC(C)Cc1cc(C(=O)Nc2cc(Br)ccc2O)no1 -28.3%
O=C(CSc1nnc2c(n1)[nH]c1ccccc12)NC1CCCCC1 21.2%
N/C(=N\OC(=O)c1ccc2c(c1)OCO2)c1ccc(Br)cc1 -102%
Nc1nonc1-c1nc2ccccc2n1Cc1ccc(F)cc1 1.66%
C/C=C(\C)C(=O)N1CC2(CC(c3cccc(NC(=O)CCCCC)c3)=NO2)C[C@@H]1C(N)=O (some centres not stated) 2.26%
CCCOc1ccc(C2NC(=O)NC(c3ccccc3)=C2C(C)=O)cc1OCC (configuration not stated) 2.86%
CC(=O)NC(=S)Nc1ccc(NC(=S)NC(=O)c2ccc([N+](=O)[O-])cc2)cc1 14.2%
CCN(CC)CCNC(=O)c1ccc(NC(=O)c2cc(-c3ccncc3)nc3ccccc23)cc1 -38.2%
COc1ccc(C2=NN(c3nc4ccccc4s3)C(=O)C2)cc1 -52%
CCOc1ccc(NC(=O)CCS(=O)(=O)c2ccc3c(c2)CCCN3C(=O)CC)cc1 -12%
N/C(=N\c1nc2ccccc2o1)NC(=O)C(Cc1ccccc1)N1C(=O)c2ccccc2C1=O (configuration not stated) -5.81%
COc1ccc(CCNC(=O)c2cnc(Cl)c(Cl)c2)cc1 -35.5%
Cc1cc(Cl)ccc1NC(=S)N1CCC(C(N)=O)(N2CCCCC2)CC1 5.02%
CC1(C)CN(c2ccc(-c3ccnc4ncnn34)cc2)C1=O -3.78%
Cn1c2c(c(=O)n(C)c1=O)C(c1ccc(O)cc1)Nc1ccccc1O2 (configuration not stated) 3.73%
CCOc1ccc(N/C=C/C(=O)c2cc(OC)c(OC)c(OC)c2)cc1 44.3%
O=C(NC(C(=O)NCCN1CCOCC1)C12CC3CC(CC(C3)C1)C2)C1CCCCC1 (configuration not stated) -4.81%
CSc1n[nH]c(=S)n1N 8.75%
COc1ccc(N2CC(NS(=O)(=O)c3ccc4ccccc4c3)CC2=O)cc1 (configuration not stated) 4%
O=C(CSc1ncnc2c1oc1ccccc12)NC1CCCC1 -16.7%
CCN(CC(=O)Nc1ccc(OC)cc1)C(=O)CSCc1ccc(C)cc1 -16.5%
COC(=O)c1ccc(C(=O)Nc2cc(Cl)ccc2Cl)cc1NC(=O)c1ccccc1C -2.99%
COc1ccc(NC(=O)C(C)N2c3cccc4cccc(c34)S2(=O)=O)c(OC)c1 (configuration not stated) 21.7%
O=C1CC(N2CCN(C(c3ccccc3)c3ccccc3)CC2)C(=O)N1 (configuration not stated) 4.97%
CCSC1=C(C#N)C(=O)n2c1cc1c2CCCC1 3.71%
CCNC(=O)c1cccc(NC(=O)C2CC(=O)N(CCc3ccccc3)C2)c1 (configuration not stated) 8.87%
CC(C)(C)NS(=O)(=O)CC12CCC(CC1=O)C2(C)C (configuration not stated) -14%
CS(=O)(=O)N1CCN(C(=O)c2cc3ccccc3oc2=O)CC1 2.45%
CCn1c(SCc2ccccc2)nc2cc(OC)c(OC)cc2c1=O -6.84%
CCN1CCN(c2ccc(NC(=O)c3cnccn3)cc2)CC1 -79.3%
CCOC(=O)c1ccc(NC(=O)Cc2cccs2)cc1 -42.6%
Cc1c(C)c(C)c(S(=O)(=O)N2CCC3(CC2)OCCO3)c(C)c1C -2.3%
CCCNC(=O)c1cnc(-c2ccccc2)nc1-c1ccccc1 17.2%
CCOc1ccccc1OCCCNCc1ccccc1 -8.28%
COc1ccc(Br)cc1S(=O)(=O)N1CCN=C1C -11.9%
CC(=O)c1ccc(N2CCN(C(=O)C3CCN(S(=O)(=O)c4ccc5c(c4)CC(C)N5C(=O)C4CC4)CC3)CC2)cc1 (configuration not stated) -3.75%
CN(C)C(CNC(=O)c1ccc(S(=O)(=O)NCc2ccco2)cc1)c1ccccc1 (configuration not stated) -19.3%
COc1ccc(C(=O)NCC(=O)N/N=C/c2ccc([N+](=O)[O-])o2)cc1OC 8.93%
COc1ccccc1C(=O)Nc1ccc(OCc2nnc3c4ccccc4c(C)nn23)cc1 15.2%
Cc1cccc(NC(=O)c2cc(S(=O)(=O)N3CCC4(CC3)OCCO4)ccc2F)c1 4.99%
C/C(=N\NC(=O)c1ccoc1C)c1ccccc1O -29.9%
N#Cc1ccccc1S(=O)(=O)N1CCN(C(=O)c2cc(-c3ccccc3)nn2-c2ccccc2)CC1 2.19%
